According to PubChem BioAssay (NCI):
This is part of a sample that, as a whole, favours compounds with a hit. Of some 79,000 tested, about 15% had one in any assay. The source made the active and inactive calls. No stated cut-off is given here; in the data, active means growth inhibition above about 70%; inactive means the rest.

Key:
[1] = NCI Yeast Anticancer Drug Screen. Data for the rad50 strain (AID 155);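 further: 0% = growth of vehicle-only cultures of the same strain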; details: S. cerevisiae rad50 strain growth inhibition; at 50.0 µM; stronger effect = higher value
How it was run: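 Vehicle-treated cultures provide the reference for the growth inhibition reported for compound-exposed, repair-deficient yeast.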

[2] = NCI Yeast Anticancer Drug Screen. Data for the mec2-1 strain (AID 157); details: S. cerevisiae mec2-1 strain, at 50.0 µM, stronger effect = higher value
How it was run: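 Vehicle-treated cultures served as reference for growth inhibition of compound-exposed mec2-1 yeast.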

[3] = NCI Yeast Anticancer Drug Screen. Data for the sgs1 mgt1 strain (AID 161);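 further: 0% = growth of cultures given vehicle only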; details: S. cerevisiae sgs1 mgt1 strain, at 50.0 µM, stronger effect = higher value
How it was run: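 Test agents were incubated with a DNA-repair-mutant yeast strain. Growth was then read and compared against vehicle-treated controls.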

[4] = NCI Yeast Anticancer Drug Screen. Data for the cln2 rad14 strain (AID 165);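 further: 0% = growth equal to vehicle treated cultures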; details: S. cerevisiae cln2 rad14 strain, at 50.0 µM, stronger effect = higher value
How it was run: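 Each compound was tested on cln2 rad14 yeast. Inhibition of growth was calculated against vehicle-exposed controls.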

[5] = NCI Yeast Anticancer Drug Screen. Data for the bub3 strain (AID 167); details: S. cerevisiae bub3 mutant strain, at 50.0 µM, stronger effect = higher value
How it was run: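 Mutant yeast screening strain plus compound; vehicle-treated cultures serve as the 0% inhibition reference.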

[6] = NCI Yeast Anticancer Drug Screen. Data for the mlh1 rad18 strain (AID 175); details: S. cerevisiae mlh1 rad18 strain growth inhibition; at 50.0 µM; stronger effect = higher value
How it was run: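 Vehicle-treated cultures served as the reference for growth inhibition in a yeast strain carrying DNA damage repair alterations exposed to each compound.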

Measured: growth inhibition

CCOc1ccc(N=C(NC(=O)c2ccccc2)SC)cc1
inactive: [1] -5.9% | [2] -0.7% | [3] -0.15% | [4] 23.3% | [5] 10.1% | [6] 0.65%

C=CC1C(=O)N(C)[C@H](C(C)(C)C)N1C(=O)c1ccccc1 (stereo partly specified)
inactive: [1] 1.5% | [2] 11.9% | [3] 9.1% | [4] -18.9% | [5] 2% | [6] 10%

COc1ccc(Cc2ccc(Cl)cc2)c(OC)c1
inactive: [1] 3.3% | [2] 2.25% | [3] 19.8% | [4] 15.2% | [5] -12.2% | [6] -5.15%

O=C(Nc1cccc(C(F)(F)F)c1)OCCOc1ccc(Cl)cc1
active: [1] 99.2% | [2] 99.3% | [3] 99.2% | [4] 98% | [5] 99% | [6] 98%

O=C(O)c1c(CN2CCOCC2)c(O)c(O)c(O)c1CN1CCOCC1
inactive: [1] -1.2% | [2] 0.15% | [3] -7.1% | [4] -2.3% | [5] 1.3% | [6] 5.5%

N#CC(c1ccc(N)cc1)c1ccc(F)cc1 (stereo unspecified)
inactive: [1] 15.6% | [2] -16.8% | [3] 22.2% | [4] 27.2% | [5] -0.6% | [6] 26.2%

O=C(Cl)c1ccc2c(c1)C(=O)NC2=O
inactive: [1] -6.55% | [2] -12.1% | [3] -19.4% | [4] 8.95% | [5] -5.95% | [6] -16.4%

COc1ccc(Cc2coc3ccccc3c2=O)cc1
inactive: [1] 13.1% | [2] 7.35% | [3] 13.7% | [4] 4.85% | [5] 25.2% | [6] 9.4%

CCN(Cc1ccccc1)C(=O)Nc1c(Cl)cccc1Cl
inactive: [1] -13.5% | [2] -30.1% | [3] 1.35% | [4] -1.5% | [5] -9.85% | [6] -4.05%

Cc1cc(OCc2nnc3n2S(=O)(=O)c2ccccc2N3C)ccc1Cl
inactive: [1] 49.4% | [2] 2% | [3] -21.8% | [4] -0.75% | [5] -30.4% | [6] -22.4%

CCNc1ncnc2c1cnn2C
inactive: [1] 0.45% | [2] -1.45% | [3] 2.45% | [4] -36% | [5] -2.8% | [6] -8.4%

N=C(N=C(C(Cl)(Cl)Cl)C(Cl)(Cl)Cl)N=C(C(Cl)(Cl)Cl)C(Cl)(Cl)Cl
inactive: [1] 8.75% | [2] 15.3% | [3] 11.1% | [4] -8.55% | [5] -24.2% | [6] 19.6%

COc1cc2c(c(OC)c1OC)-c1ccc(SC)c(=O)cc1[C@@H](NC1OCC(O)C(O)C1O)CC2 (stereo partly specified)
inactive: [1] 20.4% | [2] 35.1% | [3] 24.1% | [4] 8.65% | [5] 21.1% | [6] 16.8%

CCOC(=O)NC(=O)c1cn(CCCOC(=O)CCCCCCCCC(=O)OCCCn2cc(C(=O)NC(=O)OCC)c(=O)n(C)c2=O)c(=O)n(C)c1=O
inactive: [1] -16.4% | [2] -25.1% | [3] -25.2% | [4] 6% | [5] 4.3% | [6] -23.7%

O=S(=O)(Cc1c[nH]c2ccccc12)c1ccccc1
inactive: [1] 34.1% | [2] -3.2% | [3] 31.1% | [4] 11.3% | [5] 20.5% | [6] 37.6%

COc1cc2oc3cc(OC)c(OC)c(CC=C(C)C)c3c(=O)c2c(O)c1CC=C(C)C
inactive: [1] -1.45% | [2] -30.6% | [3] 0.15% | [4] 5.8% | [5] -30.6% | [6] 21.2%

O=C(Nc1ccccc1)N1CCC[C@@H]2CCCC[C@@H]21
inactive: [1] 3.2% | [2] -0.15% | [3] 0.7% | [4] -82.4% | [5] -6.8% | [6] -4.45%

CC(C)(C)N(Cc1ccccc1)C(=O)Nc1ccccc1
inactive: [1] 6.45% | [2] 3.95% | [3] 21.5% | [4] 1.35% | [5] 32.3% | [6] 7.4%

CC(=O)Nc1ccc([N+](=O)[O-])cc1[N+](=O)[O-]
inactive: [1] 3.35% | [2] -10.9% | [3] -4.05% | [4] -37.9% | [5] -15.6% | [6] 3.95%

CCC12CC(=O)CCC1CCc1ccc(OC)c(OC)c12 (stereo unspecified)
inactive: [1] -14.6% | [2] 15.9% | [3] -2.4% | [4] -7.2% | [5] 18.4% | [6] 22.2%

Nc1cccc(S(=O)(=O)O)c1
inactive: [1] -27.1% | [2] -10.8% | [3] -36.2% | [4] -37.1% | [5] -13.8% | [6] -5.2%

Cc1nc2c3c4c(sc3nc(C)n2n1)CCCC4
active: [4] 80.4%
inactive: [1] 1% | [2] 10.3% | [3] 22.2% | [5] 7.3% | [6] 12%

COc1ccccc1N1C(=O)/C(=N\OC(=O)c2c(-c3c(Cl)cccc3Cl)noc2C)SC1=S
inactive: [1] -13.9% | [2] -26.6% | [3] -19.5% | [4] 11% | [5] -34.8% | [6] -0.2%

OC1(CCC2OCCO2)c2ccccc2-c2ccccc21
inactive: [1] -3.9% | [2] 7.05% | [3] 7.85% | [4] 25.4% | [5] 15.8% | [6] 2.85%

CSc1nnc(N(C(C)C)C(C)C)c2nc[nH]c12
inactive: [1] 9.65% | [2] 11.8% | [3] 16.1% | [4] 47.5% | [5] 14.7% | [6] 4.2%

CC(=O)c1cc([N+](=O)[O-])c(N)s1
inactive: [1] 7.35% | [2] -3.2% | [3] -13.2% | [4] 5.25% | [5] -4.15% | [6] -3.8%

CCSC1=C(C)N(C=NC(C)(C)C)CC1
inactive: [1] -3.7% | [2] -23.5% | [3] -38% | [4] 7.4% | [5] -28.8% | [6] -14%

O=C(CCNC(=O)OCc1ccccc1)NC(Cc1ccccc1)C(=O)OCc1ccccc1 (stereo unspecified)
inactive: [1] -0.9% | [2] -14.2% | [3] 4.55% | [4] -15.3% | [5] 2.4% | [6] 7.65%

CCCC(=O)Nc1cc(C(=O)N2C[C@@H]3C[C@]34C2=CC(=O)c2[nH]cc(C)c24)n(COC)c1
inactive: [1] 26.5% | [2] 10.5% | [3] 30.6% | [4] 10.1% | [5] 8.9% | [6] 47.4%

COc1cccc(CCN(CCOC(N)=O)CCOC(N)=O)c1OC
inactive: [1] -10.1% | [2] -5.25% | [3] 2.9% | [4] -7.35% | [5] -4.85% | [6] -2.65%

CN(C)c1ccc(/C=C\C(O)c2ccccc2)cc1 (stereo unspecified)
inactive: [1] 22.7% | [2] 11.3% | [3] 32.2% | [4] 7.6% | [5] 2.55% | [6] 42%

C=C(CO)CC(CC(=C)CCS(=O)(=O)c1ccccc1)S(=O)(=O)c1ccccc1 (stereo unspecified)
inactive: [1] 8.55% | [2] 1.75% | [3] -0.9% | [4] 8.85% | [5] 7.35% | [6] -5.75%

O=C(NC1CCC(CC2CCCCC2)CC1)c1ccccc1 (stereo unspecified)
inactive: [1] -14.7% | [2] 0.7% | [3] -7.65% | [4] 21.2% | [5] 10.8% | [6] 19.2%

N#Cc1c(-c2ccc(Cl)cc2)cn2c1[nH]c(=O)c1c3c(sc12)CCCC3
inactive: [1] 13.2% | [2] 10.2% | [3] 0.15% | [4] -6.8% | [5] -4.25% | [6] 1.35%

COc1nc(NCCO)nc(OC)n1
inactive: [1] 3.35% | [2] -2.5% | [3] -16.5% | [4] -29.6% | [5] 4.65% | [6] -4.85%

CC(=O)Oc1cc2c(cc1OC(C)=O)C(=O)c1cc3c(cc1C2=O)OCO3
inactive: [1] -31.7% | [2] -10.9% | [3] -1.3% | [4] -17.2% | [5] -6.5% | [6] -12%

c1ccc(-c2csc(-c3nc(-c4ccccc4)cs3)n2)cc1
inactive: [1] -0.55% | [2] 50% | [3] 30.6% | [4] -6.85% | [5] 33% | [6] 60.6%

CCOC(=O)C(C#N)S(C)(=O)=O (stereo unspecified)
inactive: [1] 4.55% | [2] -6.55% | [3] 1.9% | [4] -35.3% | [5] -12.1% | [6] -1.6%

O=C(c1c(F)c(F)c(F)c(F)c1F)n1c(=O)[nH]c2ccccc21
inactive: [1] -18.2% | [2] 13.2% | [3] -10.2% | [4] -12.1% | [5] 23.3% | [6] -27.4%

CCOC(=O)/C(=C/n1c(=S)[nH]c2ccc([N+](=O)[O-])cc21)C(=O)c1ccccc1
inactive: [1] -7.55% | [2] -44.8% | [3] -12.9% | [4] -1.35% | [5] -16.7% | [6] -4.65%

N.N.N.N.N.O=S(=O)([O-])S(=O)(=O)[O-].[Co+3]
inactive: [1] 9.15% | [2] 16.4% | [3] 13% | [4] 23.2% | [5] -2.05% | [6] -9%
